High-throughput results from PubChem.
HP1b binding inh – blocks HP1-beta chromodomain binding to methylated histone tails | P83916 | AlphaScreen HP1-beta / biotin-H3K9me3 peptide binding | Potency, µM (highest dose often 114 µM), usual class: inhibitors | actives 0.56% (n = 390,000) | AID 540317; further: nearly all actives have a fitted effect of over 70% in size
Target sequence (P83916 whole entry, looked up): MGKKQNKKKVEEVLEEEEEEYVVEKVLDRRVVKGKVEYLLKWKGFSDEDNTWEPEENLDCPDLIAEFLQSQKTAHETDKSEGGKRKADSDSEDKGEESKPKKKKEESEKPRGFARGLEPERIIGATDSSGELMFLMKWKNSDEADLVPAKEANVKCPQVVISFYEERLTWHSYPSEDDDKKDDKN
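Compound inhibition of the preformed complex between 50 nM HP1-beta and 50 nM biotinylated H3K9me3 peptide was read by AlphaScreen. Buffer was PBS pH 7.4 with 0.01% Tween-20. Incubations ran 30 min at room temperature, with 10 ug/mL donor/acceptor beads.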
VDR inh – inhibitors of human vitamin D receptor; P11473; VDR-SRC2-3 peptide fluorescence polarization, 2 h; Potency, µM, actives largely listed as inhibitors; actives 0.93% (n = 400,000)
Target sequence (P11473 whole entry, looked up): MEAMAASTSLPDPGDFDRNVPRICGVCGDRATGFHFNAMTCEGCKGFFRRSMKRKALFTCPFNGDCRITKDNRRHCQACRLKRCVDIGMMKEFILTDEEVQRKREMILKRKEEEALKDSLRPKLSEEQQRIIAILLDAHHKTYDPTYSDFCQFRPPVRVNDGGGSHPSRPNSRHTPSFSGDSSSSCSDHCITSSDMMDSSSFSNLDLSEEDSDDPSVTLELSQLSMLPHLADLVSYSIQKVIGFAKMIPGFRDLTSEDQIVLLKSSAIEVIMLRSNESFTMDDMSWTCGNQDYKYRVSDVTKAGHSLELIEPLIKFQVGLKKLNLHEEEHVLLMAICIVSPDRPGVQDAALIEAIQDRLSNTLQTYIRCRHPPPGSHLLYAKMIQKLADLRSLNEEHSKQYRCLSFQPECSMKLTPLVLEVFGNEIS
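FP read-out; VDR + SRC2-3 coactivator peptide; 23 nl compound by pintool; 2 h RT incubation; reagents held at 4 deg C, protected from light.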
JMJD2A Tudor – inhibitors of human JMJD2A Tudor domain. AID 504339. Potency, µM (titrated, usually from 114 µM), most hits filed as inhibitors. O75164. actives 4.4% (n = 390,000). AlphaScreen JMJD2A-Tudor / H3K4me3 peptide binding; further: nearly all actives have a fitted effect of over 50% in size
BAZ2B inh – BAZ2B (human) inhibition; Q9UIF8; AlphaScreen BAZ2B-H3K14Ac peptide displacement; Potency, µM (doses to about 114 µM), usual class: inhibitors; actives 4.4% (n = 360,000); further: nearly all actives have a fitted effect of over 60% in size
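Complex of BAZ2B and biotin-H3K14Ac (50 nM apiece) forms over 30 min at RT, then faces library compounds up to 110 uM for another 30 min; AlphaScreen beads added, 20 min dark incubation, luminescence read.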
PLK1 PBD inh – PLK1 (human) polo-box domain binding inhibition; actives 2.8% (n = 360,000); P53350; Plk1 PBD binding of FITC phosphopeptide, fluorescence polarization; Potency, µM, hits mostly inhibitors; further: series mostly up to about 57 µM; nearly all actives have a fitted effect of over 65% in size
G9a inh – blocks human histone lysine methyltransferase G9a; G9a H3K9 monomethylation, AlphaScreen, 2 h; Q96KQ7; actives 8.8% (n = 350,000); Potency, µM (doses to about 102 µM), usual class: inhibitors; further: nearly all actives have a fitted effect of over 75% in size
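Compounds were preincubated with 20 nM G9a for 15 min, after which biotinylated H3K9 peptide (500 nM) and SAM (20 uM) started a 2 h room-temperature reaction. Monomethylated product was quantified by antibody-based AlphaScreen chemiluminescence.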
Of the large screens only hits and unclear results are named; the others gave an inactive call. A selection: hits, their analogues and other compounds. The true share with any hit is near 11%. The call rests on the fitted dose curve; in most records, active means well fitted curve in the direction sought with a large enough effect; inconclusive means small, poorly fitted or top-dose-only effect, or another doubt; inactive means no such curve, though single readings can be large; an effect the other way counts as inactive or inconclusive.

CCCCCOc1ccc(NC(=O)CSc2cccc3cccnc23)cc1	PLK1 PBD inh inconclusive, G9a inh inconclusive
CCCCNc1ccc2c(c1)C1CC2CCN1C(=O)OCc1ccccc1 (stereo not given)	JMJD2A Tudor 25µM (no result: BAZ2B inh, G9a inh)
O=C(Nc1cccnc1)c1cc(-c2ccc(Br)cc2)nc2ccccc12	none
Cc1ccc(NS(=O)(=O)c2cc3c(cc2F)NC(=O)CC3)cc1C	none (no result: HP1b binding inh, VDR inh, BAZ2B inh, PLK1 PBD inh, G9a inh)
COC(=O)c1cc(Nc2nc3ccccc3nc2NS(=O)(=O)c2ccc(C)cc2)ccc1Cl	none (no result: PLK1 PBD inh)
CC1CCC2C(=O)N(c3cccc(C(=O)Nc4ccccc4Cl)c3)C(=O)C2C1 (stereo not given)	none
O=C(OCCCN1CCOCC1)c1ccc(O)c(O)c1	JMJD2A Tudor 32µM, G9a inh 13µM
COc1cc(C#N)ccc1OC(=O)c1cccc(S(=O)(=O)N2CCN(C)CC2)c1	G9a inh 50µM
COC(=O)C1Cc2c([nH]c3ccccc23)C2(CCN(Cc3ccccc3)CC2)N1 (stereo not given)	JMJD2A Tudor inconclusive, BAZ2B inh inconclusive, G9a inh 45µM
CC(=O)C1=C(c2cccc([N+](=O)[O-])c2)N(C(C)=O)n2c(C)nnc2S1	VDR inh inconclusive, BAZ2B inh inconclusive, G9a inh 10µM
CCOC(=O)c1cc(-c2ccccc2)n(CCCC(=O)Nc2cccc(C)c2C)c1C	JMJD2A Tudor inconclusive (no result: PLK1 PBD inh)
COc1ccccc1NC(=O)CCN1CC(C)OC(C)C1 (stereo not given)	none
Cc1cc(NCCCn2ccnc2)n2nc(C)c(-c3ccccc3)c2n1	JMJD2A Tudor inconclusive, BAZ2B inh inconclusive
CCOC(=O)c1nn(-c2ccccc2)c(=O)c2c(N)scc12	PLK1 PBD inh 2.7µM, G9a inh 1.6µM (no result: BAZ2B inh)
CCOc1ccc(NC(=O)COC(=O)c2ccc3ncsc3c2)cc1OCC	BAZ2B inh inconclusive, G9a inh 45µM
C=CCn1c(-c2ccc(S(=O)(=O)N3CCOCC3)cc2)csc1=Nc1ccccc1	JMJD2A Tudor inconclusive, BAZ2B inh 6.3µM
CN(Cc1ccccn1)C(=O)C1CCC(=O)N(Cc2cccc(C(F)(F)F)c2)C1 (stereo not given)	none
C#CCOCCOCCOCCNc1nc(N2CCN(C(=O)[C@H](CCCCN)n3cc([C@@H](N)CO)nn3)CC2)nc(N2CCN(C(=O)[C@H](Cc3cc4ccccc4[nH]3)n3cc([C@@H](N)CO)nn3)CC2)n1	BAZ2B inh 22µM, G9a inh inconclusive (no result: HP1b binding inh, VDR inh, JMJD2A Tudor, PLK1 PBD inh)
COc1ccccc1Nc1n[nH]c(=S)s1	HP1b binding inh 22µM, VDR inh inconclusive, JMJD2A Tudor 4µM, BAZ2B inh 20µM, PLK1 PBD inh 21µM, G9a inh 1.3µM
COC(=O)CSc1nnc(-c2sc3cc(OC)ccc3c2Cl)n1C	G9a inh 6.3µM
OCc1ccccc1N=c1ssnc1Cl	BAZ2B inh inconclusive (no result: HP1b binding inh, VDR inh, JMJD2A Tudor, PLK1 PBD inh)
Cc1ccc(OCC(O)Cn2c(=N)n(CCN3CCCCC3)c3ccccc32)cc1 (stereo not given)	none
O=C1c2ccccc2C(=O)c2cc(S(=O)(=O)Nc3ccccc3)ccc21	HP1b binding inh inconclusive, JMJD2A Tudor inconclusive, BAZ2B inh 11.2µM, G9a inh inconclusive
N=c1c2c(-c3ccccc3)c(-c3ccccc3)n(Cc3ccccc3)c2ncn1CCCn1ccnc1	JMJD2A Tudor inconclusive, BAZ2B inh 50µM, G9a inh inconclusive
O=C(O)CC(NCc1ccco1)C(=O)Nc1cccc(O)c1 (stereo not given)	JMJD2A Tudor 3.2µM, G9a inh 50µM
CN(C)c1ccc(C2CC(=O)NC3=C2C(=O)CC(C)(C)C3)cc1 (stereo not given)	G9a inh inconclusive
Cc1cc(C)cc(NC(=O)C(=O)NCC(c2cccnc2)N2CCOCC2)c1 (stereo not given)	BAZ2B inh 79µM (no result: PLK1 PBD inh)
O=C(CSc1nc2c([nH]c3ccccc32)c(=O)n1-c1ccc(Cl)cc1)NCc1ccccc1	none (no result: PLK1 PBD inh)
N=C1/C(=C/c2cccn2Cc2ccc(Cl)cc2)C(=O)N=C2SC=CN12	BAZ2B inh inconclusive
COc1ccc(S(=O)(=O)N2CCN(C(=O)c3cccs3)CC2)cc1	JMJD2A Tudor inconclusive
CCOc1ccc(NS(=O)(=O)c2cc(NC(=O)c3cccc(C)c3)ccc2Cl)cc1	none
O=C(COC(=O)c1cccs1)NCc1ccco1	HP1b binding inh 50µM, JMJD2A Tudor 35µM, BAZ2B inh 50µM, G9a inh inconclusive
CC(C)(C)c1n[nH]c(=S)n(N)c1=O	JMJD2A Tudor 5µM, BAZ2B inh inconclusive
CCOc1cc(C(=O)Nc2cccc(OCC(=O)N3CCOCC3)c2)cc(OCC)c1OCC	none
NS(=O)(=O)c1ccc(NC(=O)c2ccc(S(=O)(=O)N3CCc4ccccc43)cc2)cc1	G9a inh 31.6µM
CN(C)c1ccc(/C=N/n2c(C3CCCCC3)n[nH]c2=S)cc1	HP1b binding inh inconclusive, JMJD2A Tudor 40µM, BAZ2B inh inconclusive, G9a inh 10µM
CCN(CC)c1ccc(NC(=O)c2ccc(=O)[nH]c2)cc1S(=O)(=O)Nc1ccccc1OC	HP1b binding inh inconclusive, VDR inh 32µM, JMJD2A Tudor inconclusive, PLK1 PBD inh 4.7µM, G9a inh 2.5µM (no result: BAZ2B inh)
COCCNC(=O)c1ccccc1N(Cc1ccccc1)S(=O)(=O)c1ccc(C)cc1	PLK1 PBD inh 27µM
CC(C)=C1C2CCC1C1C(=O)N(c3nc(-c4ccccc4)c(C)s3)C(=O)C21 (stereo not given)	none
NNC(=S)NCc1cccnc1	JMJD2A Tudor inconclusive, G9a inh 1.4µM
COc1ccc(C(=O)C[n+]2cccc(C(N)=O)c2)cc1	G9a inh inconclusive
CN(C)c1ccc(Nc2ncnc3c2c(-c2ccccc2)cn3-c2cccc(Cl)c2)cc1	HP1b binding inh inconclusive, JMJD2A Tudor 13µM, BAZ2B inh 4.5µM, G9a inh 8.9µM (no result: PLK1 PBD inh)
CC1(C)CC(=O)C2=C(C1)OC1=C(C(=O)CC(C)(C)C1)C2c1cc([N+](=O)[O-])cc([N+](=O)[O-])c1O	HP1b binding inh inconclusive, VDR inh inconclusive, PLK1 PBD inh 17µM
O=C(CSc1nc2ncc(Br)cc2[nH]1)c1ccc([N+](=O)[O-])cc1	HP1b binding inh inconclusive, JMJD2A Tudor inconclusive, BAZ2B inh inconclusive, G9a inh 14µM
O=C(Nc1nnc([C@H]2C[C@H](O)[C@@H](CO)O2)s1)c1cccc(Oc2ccccc2)c1	none (no result: HP1b binding inh, VDR inh, JMJD2A Tudor, BAZ2B inh, G9a inh)
COc1cccc(C(=O)NCCS(=O)(=O)N2CCOCC2)c1	G9a inh 22µM
Cc1ccc(C(=O)N2CCN(c3ccc(NC(=O)c4cc(C)cc(C)c4)cc3)CC2)cc1	none
C=CC[n+]1c(-c2ccc(Cl)cc2Cl)csc1Nc1c(C)n(C)n(-c2ccccc2)c1=O	HP1b binding inh inconclusive, JMJD2A Tudor inconclusive, BAZ2B inh 40µM, G9a inh inconclusive
Cc1ccc(-n2cc(CNCCN3CCOC3=O)c(-c3cccc(C)c3)n2)cc1	BAZ2B inh inconclusive, G9a inh 35µM
CCCC(NC(=O)CCc1c(C)c2cc3c4c(oc3c(C)c2oc1=O)CCCC4)C(=O)O (stereo not given)	none
CC(=O)Nc1cccc(Nc2cc(C)nn2C)c1	none (no result: HP1b binding inh, VDR inh, JMJD2A Tudor, BAZ2B inh, G9a inh)
